In the library only some 2.8% were active in any assay of this set; here they are far more common.
KDM5B inh = Primary screen for KDM5B Histone Demethylases FDH-coupled qHTS; hit rate 2.6% among 220,000; KDM5B demethylase, FDH-coupled NADH fluorescence (FDH is formaldehyde dehydrogenase); Lysine-specific demethylase 5B (Homo sapiens), Q9UGL1; Potency, µM (highest dose often 57.7 µM), hits mostly inhibitors; further: potency means the concentration at half of the fitted maximal effect; 0% is about no effect; nearly all actives have a fitted effect of over 70% in size
Target sequence (Q9UGL1 whole entry, looked up): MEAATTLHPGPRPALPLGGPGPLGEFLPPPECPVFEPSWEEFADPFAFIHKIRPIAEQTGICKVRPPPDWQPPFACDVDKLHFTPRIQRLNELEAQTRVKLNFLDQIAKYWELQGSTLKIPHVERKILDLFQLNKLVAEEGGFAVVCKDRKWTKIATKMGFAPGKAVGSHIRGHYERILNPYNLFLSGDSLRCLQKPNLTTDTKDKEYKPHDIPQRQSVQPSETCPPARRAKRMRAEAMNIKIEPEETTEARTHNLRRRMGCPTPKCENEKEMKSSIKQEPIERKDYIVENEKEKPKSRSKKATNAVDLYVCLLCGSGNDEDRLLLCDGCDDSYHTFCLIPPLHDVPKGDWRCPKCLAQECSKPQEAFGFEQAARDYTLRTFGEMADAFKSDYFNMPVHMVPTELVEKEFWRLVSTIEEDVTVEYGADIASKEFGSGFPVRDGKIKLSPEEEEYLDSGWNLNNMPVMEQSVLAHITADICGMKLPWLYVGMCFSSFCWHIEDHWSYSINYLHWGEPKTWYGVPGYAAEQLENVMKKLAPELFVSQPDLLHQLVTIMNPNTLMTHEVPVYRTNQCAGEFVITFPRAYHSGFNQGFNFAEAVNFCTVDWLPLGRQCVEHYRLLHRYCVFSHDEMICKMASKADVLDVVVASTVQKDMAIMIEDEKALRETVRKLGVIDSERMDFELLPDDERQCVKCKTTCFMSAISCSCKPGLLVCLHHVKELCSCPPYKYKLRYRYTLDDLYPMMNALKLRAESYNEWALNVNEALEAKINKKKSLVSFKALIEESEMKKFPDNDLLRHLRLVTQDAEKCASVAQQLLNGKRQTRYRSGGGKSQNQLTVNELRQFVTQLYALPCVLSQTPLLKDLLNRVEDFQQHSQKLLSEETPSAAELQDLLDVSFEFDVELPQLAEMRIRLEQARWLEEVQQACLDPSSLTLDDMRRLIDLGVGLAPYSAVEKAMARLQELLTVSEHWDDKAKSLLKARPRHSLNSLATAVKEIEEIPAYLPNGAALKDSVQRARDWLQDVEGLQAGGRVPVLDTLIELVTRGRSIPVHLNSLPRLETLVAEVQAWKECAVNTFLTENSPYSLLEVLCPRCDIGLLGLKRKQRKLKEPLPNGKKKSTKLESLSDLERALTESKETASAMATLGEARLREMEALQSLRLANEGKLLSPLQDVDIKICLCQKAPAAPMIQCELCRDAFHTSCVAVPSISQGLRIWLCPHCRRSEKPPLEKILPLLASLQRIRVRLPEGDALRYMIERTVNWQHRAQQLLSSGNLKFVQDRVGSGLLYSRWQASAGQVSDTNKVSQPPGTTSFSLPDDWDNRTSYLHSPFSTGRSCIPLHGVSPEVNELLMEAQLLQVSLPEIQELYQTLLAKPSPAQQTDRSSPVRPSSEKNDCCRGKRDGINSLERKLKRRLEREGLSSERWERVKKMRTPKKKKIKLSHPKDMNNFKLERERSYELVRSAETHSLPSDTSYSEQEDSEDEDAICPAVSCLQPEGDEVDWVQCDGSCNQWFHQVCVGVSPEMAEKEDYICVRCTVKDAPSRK
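Coupled FDH/NAD⁺ fluorescence readout. KDM5BΔAP 200 nM final; compound titration, 10 min RT preincubation; substrate mix 12.5 µM H3K4me3, 25 µM 2-OG, 50 µM Fe(II), 100 µM ascorbate, 0.25 mM NAD⁺, 0.25 U/mL FDH; ΔRFU over 30 min.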
IP6K1 inh = Primary qHTS assay for small molecule inhibitors of Inositol hexaphosphate kinase 1 (IP6K1); AID 1645851, 2021; hit rate 0.81% among 140,000; activity change, % (series mostly up to about 58 µM); IP6K1 kinase, ADP-Glo luminescence, 2 h; active compounds read low; Inositol hexakisphosphate kinase 1 (Homo sapiens), Q92551; in the data active means activity change below about -25%; further: on the % scale 0 is the no-effect control and ±100 the full control effect
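ADP-Glo luminescence measures ADP made by human IP6K1 during a 2 h RT reaction with ATP/IP6 (mix at 1.3 mM/130 uM); top library doses 57.5 and 19.1 uM final.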
IP6K1 inh cnf = Confirmatory qHTS assay for small molecule inhibitors of Inositol hexaphosphate kinase 1 (IP6K1); shares compounds with IP6K1 inh; recombinant IP6K1 kinase, ADP-Glo luminescence, 2 h; Potency, µM (highest dose often 49 µM), without a hit: at the top dose activity change, negative = inhibition, actives largely listed as inhibitors; hit rate 13% among 1,200; further: potency means the concentration at half of the fitted maximal effect; on the % scale 0 is the no-effect control and ±100 the full control effect; nearly all actives have a fitted effect of over 65% in size
Active calls of the source: *; i = inactive; ? = inconclusive; nt = not tested or not shown; [ ] = another dose, or the depositor's remark. Unless noted, the call rests on the fitted dose curve; in most records, active means well fitted inhibition curve with a large enough effect; inconclusive means small, poorly fitted or top-dose-only effect; inactive means no such curve, though single readings can be large or run the other way.

SMILES	KDM5B inh	IP6K1 inh	IP6K1 inh cnf
COP(=O)(OC)c1nc(Cc2ccc(Cl)cc2)oc1NCc1ccco1	i	nt	nt
CCOc1ccc(-c2cc3c(=O)n(Cc4nc(-c5ccc(OC(C)C)cc5)oc4C)ccn3n2)cc1Cl	?	-9	nt
CN(Cc1ccccc1)C(=O)c1ccc(S(=O)(=O)Nc2ccccc2)cc1	nt	nt	-9%
Cc1cccc(NC(=O)Cn2nnc(C(=O)Nc3ccc(F)c(Cl)c3)c2N)c1	i	-34*	-17%
CC(=O)Nc1cccc(-c2nc(-c3c(C)noc3C)cc3cc(C)oc23)c1	35µM*	-28*	-29%
C=CCn1ncc(CN2CCC(c3nnc(Cn4ccnc4C)n3C)CC2)c1C	i	9	nt
Cn1ncc(N2CCC(CNC(=O)c3cccc(CO)n3)C2)cc1=O (stereo not drawn)	i	19	nt
Cc1ccc(C(=O)c2sc(Nc3cccc(Cl)c3)nc2N)cc1	i	nt	nt
O=C(Nc1cccc(C(F)(F)F)c1)Nc1cccs1	?	-33*	?
COc1ccccc1N1CCN(S(=O)(=O)c2ccc(F)c(C(=O)Nc3ccc(C)c(F)c3)c2)CC1	?	-28*	3%
Cc1ccc(NC(=O)c2oc3c(c2C)-c2[nH]ncc2CC3)c(Cl)c1	?	-45*	-18%
Cc1ccc(C(=O)NCC(=O)O)cc1C	i	nt	nt
COc1cc(/C=C2\C(=O)Nc3ccccc32)ccc1O	nt	nt	10µM*
CCc1nnc(NC(=O)c2nc(S(=O)(=O)Cc3ccc(C)cc3)ncc2Cl)s1	?	-33*	-10%
C/C(=N\O)c1cc(C(C)(C)C)c(O)c(C(C)(C)C)c1	i	nt	nt
NC(=O)c1cnc(N[C@@H]2CCCC[C@H]2N)nc1Nc1cccc(-n2nccn2)c1	nt	-17	?
COc1ccc(-c2nc(N3CCOCC3)cc3c2CN(Cc2ccccc2)C3=O)cc1OC	i	7	nt
COc1ccc2[nH]c3c(c2c1)CCNC31CCN(C(=O)NC(C)(C)C)CC1	?	14	nt
O=C(Nc1ccc(Oc2ccccc2)cc1)N[C@H]1CO[C@H]2[C@@H]1OC[C@H]2OC(=O)Nc1cccc2ccccc12	?	5	nt
Cc1ccc(C)c(Cn2c3ccccc3c3cnn(CC(=O)NC4CCCCCC4)c(=O)c32)c1	?	34	nt
O=C(NCCc1noc(-c2cccnc2)n1)NC1CCCCC1	i	21	nt
O=C(Cn1ccn2nc3c(c2c1=O)CCCCC3)NCc1ccc(Cl)cc1	?	29	nt
COCCNC(=O)c1nc(-c2ccc([S+](C)(=O)[O-])cc2)c2ccccn12	i	16	nt
C=CCNC(=O)[C@@H]1Cc2cn(CC#CC)c3cccc(c23)[C@H](CC(C)C)N1	i	-12	nt
O=C1NC2(CCCN(C(=O)c3ccc(C(F)(F)F)cc3)C2)Oc2ccccc21 (stereo not drawn)	i	8	nt
SMILES	KDM5B inh	IP6K1 inh	IP6K1 inh cnf
COc1cc2nc(-c3cc(F)ccc3O)nc(N[C@@H]3CNC[C@H]3C(C)(C)O)c2cc1OC	nt	-62*	3.3µM*
O=C(CSc1ccc2ccccc2c1)Nc1ccc2c(c1)OCCO2	i	nt	nt
O=C(c1cccc(Cl)c1)N1CCN(C(=O)c2nnn3c2COC(c2ccc(Cl)cc2)C3)CC1 (stereo not drawn)	i	-6	nt
COCCN(C)C[C@@H]1CN(C(=O)c2ccc(C(C)=O)s2)C[C@@H]1CO	?	8	nt
CN(C)C(=O)c1ccc2c(c1)NC(C)(COc1ccc3[nH]ccc3c1)CO2 (stereo not drawn)	i	-8	nt
Cc1cc(C)c(C)c(S(=O)(=O)N2CCN(C(C)c3nc4ccccc4c(=O)[nH]3)CC2)c1C (stereo not drawn)	i	nt	nt
Clc1ccccc1CNC1=NCCNC12CCOCC2	i	nt	nt
Cc1ccc2nc(C)c(C(=O)NCc3cccnc3-n3cccn3)cc2c1	i	nt	nt
O=C(c1ccc(F)cc1)N1CCC2(CC1)C(=O)NCN2Cc1ccc(Cl)cc1	i	-5	nt
CCOc1ccc2c(n1)CCN(C(=O)Cc1cccc(OC)c1)C2	i	-26*	-23%
COc1cccc(CN(Cc2ccco2)c2cnc(S(C)(=O)=O)nc2C(=O)Nc2cccc(Cl)c2C)c1	i	-28*	1%
CC(C)CN(Cc1cccnc1)C1CN(C(=O)CC2CCCCC2)C1	i	-7	nt
Cc1cn2nc(C(=O)NCc3cc(F)cc(F)c3)cc2c(=O)[nH]1	i	-17	nt
CCCNC(=O)C1COC2(CCN(C(=O)c3ccccc3C)CC2)N1C(=O)c1cccc(F)c1 (stereo not drawn)	i	4	nt
CNC(=O)[C@@H]1CN(C(=O)NCc2ccc(C)cc2)C[C@H]1c1nc(C)no1	i	-1	nt
COc1ccccc1CC(=O)N1CC[C@@H](NC(=O)c2cnccn2)[C@H](O)C1	?	-31*	6%
COC(=O)CN(C)Cc1cn(-c2ccc(C)cc2)nc1-c1cccc(C)c1	i	0	nt
CCCC(=O)c1cc(O)c(O)cc1O	nt	-96*	?
CN(C)C[C@@H]1CN(c2ccncn2)C[C@H]1NC(=O)c1c(F)cccc1F	i	-8	nt
CCOC(=O)Cn1c(=N)n(Cc2ccc(C(C)(C)C)cc2)c2ccccc21	?	-27*	2%
C[C@]12CC[C@H](O)CC1=CCC1C2CC[C@]2(C)C(n3cnc4ccccc43)=CCC12 (stereo partly drawn)	nt	-26*	?
O=C(O)CCCC(=O)N1CCN2C(=O)c3cc(Br)ccc3NC(=O)[C@@H]2C1	i	15	nt
CC(CCO)CCC1C2(C)CCCC(C)(C)C2CC[C@@]1(C)O (stereo partly drawn)	nt	-2	nt
OC[C@@H]1CN(Cc2ccccc2F)C[C@H]1c1nc(-c2ccncc2)no1	i	-1	nt
CCOC(=O)C(C)NC(=O)c1cc(OC)c(OC)c(OC)c1 (stereo not drawn)	i	nt	nt
CCOc1ccccc1C(=O)NCc1nnc2ccc(-c3ccc(C)cc3)nn12	?	-15	nt
O=c1c(O)c(-c2ccc(O)c(O)c2)oc2cc(O)cc(O)c12	nt	-55*	0.46µM*
c1cncc(-c2ccnc(NCCCN3CCCc4ccccc43)n2)c1	?	3	nt
COc1ccc(-c2ccc3c(c2)C(=O)N2CC[C@H](n4nnc(C(N)=O)c4C(N)=O)C[C@H]2C(=O)N3)c(OC)c1	i	-44*	?
